Bioassay records: PubChem BioAssay, several laboratories
Hits are enriched below; roughly 3.2% of the tested compounds scored in any of these assays.
FBA Mtb inh = inhibitors of M. tuberculosis fructose-bisphosphate aldolase. P9WQA3. purified M. tuberculosis FBA, fluorescence read-out. inhibition, % at 1 µM. 360,000 tested, 2.3% active. AID 588726;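 note: 0% = vehicle and 100% = reference inhibitor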
Target sequence (P9WQA3 whole entry, looked up): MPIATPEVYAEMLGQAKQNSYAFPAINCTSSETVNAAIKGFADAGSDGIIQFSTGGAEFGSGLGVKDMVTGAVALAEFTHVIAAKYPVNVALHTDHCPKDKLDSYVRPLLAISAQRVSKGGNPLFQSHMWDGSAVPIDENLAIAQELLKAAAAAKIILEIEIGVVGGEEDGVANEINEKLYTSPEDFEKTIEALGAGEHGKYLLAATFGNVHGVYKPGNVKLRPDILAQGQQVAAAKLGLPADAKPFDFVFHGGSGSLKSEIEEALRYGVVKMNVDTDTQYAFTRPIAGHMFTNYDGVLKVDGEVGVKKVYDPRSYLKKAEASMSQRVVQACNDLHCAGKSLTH
SSB-PriA inh = blocks PriA binding to SSB C-terminal tail. AlphaScreen SSBct-PriA binding, biotinylated peptide. inhibition, % at 33 µM. 430,000 tested, 0.6% active. AID 1272365; in the data active = inhibition mostly above about 37%, no sharp cut-off; inactive = mostly below about 20%;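 note: plate controls were negative control peptide for no effect and reference peptide for full effect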
GDH-TPI counter-1 = GDH-TPI coupled enzyme inhibition counter-screen. GDH-TPI coupled enzyme counterscreen, NADH absorbance. inhibition, % at 4.8 µM. 360,000 tested, 1.2% active. AID 588335; in the data active = inhibition above about 30%;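 note: 0% = DMSO wells and 100% = wells lacking the enzyme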
Rv3671c protease = Rv3671c (M. tuberculosis) protease inhibition. P9WHR9. inhibition, % at 5.96 µM. 320,000 tested, 0.048% active. AID 2606; in the data active = inhibition above about 38%;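 note: extracellular domain of Rv3671c used as enzyme; 0% = enzyme with DMSO and 100% = no enzyme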
Mtb bLac sens = beta-lactam sensitization of Mtb H37Rv. 330,000 tested, 0.27% active. inhibition, % at 25 µM. AID 434955. M. tuberculosis H37Rv growth with meropenem, percent inhibition; call rule not given here;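 note: growth measured after seven days incubation then overnight dye step; 0% = bacteria only wells and 100% = bacteria with antibiotic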
UGM FP inh = inhibitors of M. tuberculosis UDP-galactopyranose mutase | inhibition, % at 10 µM | AID 504406 | purified UGM, fluorescence polarization probe displacement | P9WIQ1 | 320,000 tested, 0.06% active; in the data active = inhibition above about 10%, passing the limit was not always enough; inconclusive = no clear call, values can overlap the other calls
Mtb FBA inh conf = confirmation of M. tuberculosis fructose-bisphosphate aldolase inhibitors; 5,600 tested, 78% active; shares compounds with FBA Mtb inh; purified M. tuberculosis FBA, fluorescence read-out; inhibition, % at 1 µM;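 note: 0% = vehicle wells and 100% = reference inhibitor wells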
GDH-TPI counter-2 = counter-screen for M. tuberculosis FBA inhibitors: GDH-TPI coupled enzyme inhibition; 5,600 tested, 81% active; shares compounds with FBA Mtb inh; inhibition, % at 1 µM; GDH-TPI coupled enzyme counterscreen, fluorescence; in the data active = inhibition above about 10%
* hit, by the source's call; ? = inconclusive; . = no result shown; + = active, no number. Cut-off read from the data, not from the text of the source, unless noted: active = inhibition above about 27%; inactive = the rest.

SMILES | FBA Mtb inh | SSB-PriA inh | GDH-TPI counter-1 | Rv3671c protease | Mtb bLac sens | UGM FP inh | Mtb FBA inh conf | GDH-TPI counter-2
COC(=O)c1ccc(C(=O)NCc2ccc(C(O)c3ccsc3)s2)cc1 (stereo not drawn) | . | -29 | . | . | . | . | . | .
COc1cc(C(=O)Nc2nonc2C)ncn1 | . | 5 | . | . | . | . | . | .
Nc1ccccc1C(=O)NCc1ccccc1 | 44* | -24 | -5 | 9 | -7 | 4 | 1 | 4
CCCc1cc(=O)oc2cc(Oc3ncccn3)ccc12 | 17 | -11 | -11 | 4 | 0 | 0 | . | .
Cc1ccc(-c2c(C#N)c(N)nc3c2CCCCCC3)o1 | 31* | -12 | 26 | 4 | 6 | 0 | 51* | 38*
COc1ccc2c(COC(=O)[C@@H]3CCCN3S(=O)(=O)c3ccc(Cl)cc3)cc(=O)oc2c1 | 51* | 4 | 7 | . | . | . | 102* | 76*
CC(C)N1CC=C2C(C#N)=C(N)C(C#N)(C#N)[C@H](c3ccoc3)[C@H]2C1 | . | . | . | -25 | 0 | 9 | . | .
COC(=O)c1ccc(CSc2nnc(CNC(=O)c3ccc(S(=O)(=O)N(C)C)cc3)o2)o1 | . | -17 | . | . | . | . | . | .
C=CCNC(=S)N/N=C/c1ccc(-c2ccc(OC)cc2)o1 | 29* | . | 14 | 2 | -1 | -1 | -6 | -6
O=C1NC(c2ccc3ccccc3c2)Nc2ccccc21 (stereo not drawn) | 50* | . | 8 | . | . | . | 71* | 87*
O=C(NNC(=O)c1ccc2ccccc2c1O)Nc1ccc(F)cc1 | 37* | -11 | 9 | -3 | -13 | 1 | + | 174*
OCCNc1nc2ccccc2nc1NCCO | 35* | 4 | 16 | -3 | 1 | -3 | + | 173*
Nc1ccccc1C(=O)NCCCN1CCN(c2cccc(Cl)c2)CC1 | 54* | 12 | 1 | -5 | -1 | 0 | 69* | 72*
O=C(C1CCN(c2ccc(-c3ccccc3)nn2)CC1)N1CCN(c2ccc(C(F)(F)F)cn2)CC1 | . | -19 | . | . | . | . | . | .
O=C(NN=Cc1ccc(N2CCOCC2)cc1)c1ccc(NS(=O)(=O)c2cccs2)cc1 | . | -14 | . | . | . | . | . | .
O=[N+]([O-])c1cccc(-c2nnc(-c3ccc4c(c3)OCO4)o2)c1 | 2 | 1 | -1 | -12 | 1 | 0 | . | .
C[C@H](O)[C@@H]1C(=O)N2CCc3c([nH]c4ccccc34)[C@@H]2C[C@@H]1N(C)C(=O)Nc1ccccc1 | 28* | . | -4 | . | . | . | 52* | 42*
Cc1cc(=O)[nH]c2ccc(S(=O)(=O)N3CCOCC3)cc12 | 72* | 3 | -4 | -2 | -5 | 1 | 124* | 137*
COc1cccc(/C=N/c2oc(-c3ccccc3)cc2C#N)c1O | 54* | . | -2 | 8 | -5 | -1 | 7 | 2
O=c1cc(/C=C/c2c(F)cccc2Cl)[nH]c2ccccc12 | 45* | -6 | 14 | -51 | 74 | -1 | 53* | 33*
COc1ccc(NC(=O)C(=O)NNC(=O)c2cccs2)cc1 | 2 | -3 | 20 | 6 | 82 | -1 | . | .
CCCC(=O)Nc1ccc2c(c1)nc1n2CCN(C2CCCCC2)C1 | 63* | 16 | 5 | -8 | 13 | -3 | 194* | 178*
COCCNC(=O)/C(C#N)=C/c1ccc(O)c([N+](=O)[O-])c1 | -11 | -28 | 14 | -7 | -2 | 1 | . | .
CS(=O)(=O)c1ccc2nc(NC(=O)c3cccc(NS(=O)(=O)c4ccc(F)c(F)c4)c3)sc2c1 | 29* | -2 | 10 | -161 | 56 | -3 | 151* | 139*
O=c1[nH]c2cc3c(cc2cc1C(c1nnnn1Cc1ccccc1)N1CCN2CCCC2C1)OCCO3 (stereo not drawn) | 35* | -4 | 23 | 5 | -6 | . | + | 134*
SMILES | FBA Mtb inh | SSB-PriA inh | GDH-TPI counter-1 | Rv3671c protease | Mtb bLac sens | UGM FP inh | Mtb FBA inh conf | GDH-TPI counter-2
CC1CC(C)CN(S(=O)(=O)c2ccc(C(=O)Nc3nc4ccc(C(C)C)cc4s3)cc2)C1 (stereo not drawn) | . | -20 | . | . | . | . | . | .
COc1ccccc1NC(=O)NCCn1ccnc1-c1cnccn1 | . | 39 | . | . | . | . | . | .
Cc1ccc2c(Nc3ccc(Br)cc3F)c(C(=O)N3CCC[C@H](C)C3)cnc2n1 | . | 7 | . | . | . | . | . | .
COC(=O)C1CC(Oc2ccccc2F)CN1C(=O)Cc1c[nH]c2ccccc12 (stereo not drawn) | . | -7 | . | . | . | . | . | .
Nc1nc(OCc2ccccc2)c2[nH]cnc2n1 | 1 | -10 | -15 | -2 | 8 | 1 | . | .
CCCN1CCCc2cc(CCNC(=O)C(=O)NCc3ccc(OC)cc3)ccc21 | . | 49 | . | . | . | . | . | .
COC(=O)CSc1nc2sc3c(c2c(=O)n1-c1ccccc1)CCN(C)C3 | 17 | -2 | 30 | 1 | 3 | 0 | . | .
N#Cc1nc(-c2ccccc2)oc1NCc1ccco1 | 101* | -4 | 17 | 8 | 0 | -1 | 59* | 50*
CCN1CCSc2ccc(C(=O)NCc3cccc(F)c3)cc21 | 49* | -8 | 4 | 6 | -11 | -1 | + | 162*
Cc1ccc(NC(=O)c2cc3ccccc3o2)c(C(=O)c2ccccc2)c1 | . | -3 | . | . | . | . | . | .
COCCN=c1scc(-c2cc(OC)c(OC)c(OC)c2)n1/N=C/c1c(C)[nH]c2ccccc12 | -3 | . | 21 | 4 | 5 | 0 | . | .
Cn1nccc1C(=O)NC1CCN(c2ccc(-c3ccccc3Cl)nn2)CC1 | . | -12 | . | . | . | . | . | .
CS(=O)(=O)Nc1ccc(C2=NN(C(=O)c3ccco3)C(c3ccc(F)cc3)C2)cc1 (stereo not drawn) | 74* | 16 | 30 | -4 | 4 | 5 | 62* | 48*
O=C(CSc1nc2nc(-c3cccs3)cc(C(F)(F)F)c2c(=O)[nH]1)NCc1ccco1 | 95* | -13 | 7 | 3 | -13 | 2 | 2 | -8
Cc1cc(OC(C)C(=O)NCC(O)c2ccccc2)c2c(C)c(C)c(=O)oc2c1 (stereo not drawn) | 50* | 7 | 11 | 5 | 1 | 1 | 73* | 45*
CCOC(=O)c1ccc(NC(=O)C2C(=O)NC3(C)CC2c2ccccc2O3)cc1 (stereo not drawn) | . | -3 | . | . | . | . | . | .
Cc1cccn2c(=O)c3cc(C(=O)NC4CCCCC4)c(=N)n(Cc4ccc(F)cc4)c3nc12 | 31* | -21 | -1 | 6 | 98 | 1 | + | +
COCCn1c(=NC(=O)c2ccc3c(c2)OCCO3)sc2cc(S(N)(=O)=O)ccc21 | 109* | -9 | 45* | -8 | 0 | -2 | 76* | 50*
Cc1cccc(OCC(=O)Nc2ccc3c(C)cc(=O)oc3c2)c1 | 15 | 8 | 15 | 10 | -12 | -1 | . | .
O=S(=O)(NCc1cncc(-c2cccs2)c1)c1ccc(-n2cccn2)cc1 | . | -30 | . | . | . | . | . | .
C=CCn1c(-c2cc3cccc(OC)c3o2)n[nH]c1=S | 44* | 2 | 10 | 8 | -8 | 0 | 102* | 72*
Cc1ccc(C(=O)NCCN2CCNC2=O)cc1 | 1 | 4 | 4 | -5 | -6 | 1 | . | .
